Screening data: PubChem, Broad Institute
LGR2 inh: blocks bursicon-induced cAMP signaling via Drosophila LGR2 | HEK293 LGR2, CRE-luciferase, bursicon-stimulated, 4 h | inhibition, % at 9.99 µM | 0.35% of 380,000 active;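 active = drop in luminescence signal, shown as inhibition above about 50% in the replicate tests, limit read from the data, passing the limit was not always enough; inconclusive = probably only some replicates passing the limit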;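 also: agonist challenge used bursicon conditioned medium at about half maximal strength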
EWS-Fli inh: EWS/Fli transcriptional activity inhibition; A673 NR0B1-luciferase reporter, viability-normalised; inhibition, % at 12.6 µM; 0.67% of 350,000 active;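 active = mean inhibition of at least 50% after viability correction, with every replicate also passing that limit; inconclusive = mean reaches 50% but only one of two replicates passes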;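 also: firefly luciferase signal divided by Alamar Blue viability fluorescence both relative to DMSO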
CFTR F508del cor: correctors of CFTR F508del function in bronchial epithelial cells; CFBE cells, YFP halide quenching; stimulated with forskolin plus potentiator P3; % fluorescence drop versus neutral controls; activity (quench increase), % at 7.58 µM; 0.36% of 350,000 active; AID 720511;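 active = mean added fluorescence quench of at least 8% versus neutral control, with both replicates also reaching 8%; inconclusive = only one of the mean or replicate conditions met; inactive = mean below 8% and not both replicates reaching 8%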;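 also: cells transiently co-express mutant CFTR-F508del with the halide-sensitive YFP; corrector assay measuring rescue of mutant channel to the surface after 24 h compound exposure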
PAX8 inh HTS: lowers PAX8-driven luciferase in RMG-I cells; RMG-I TPO-luciferase reporter, SteadyGlo, 24 h; inhibition, % at 12.6 µM; 1.2% of 360,000 active; AID 652154;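 active = mean replicate inhibition at least 60% with every replicate also reaching 60%; inconclusive = only one of the two criteria is met; inactive = mean below 60% and not all replicates reaching 60%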;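 also: luciferase light reporting Pax8 driven TPO promoter activity; plate controls were median of neutral control wells for no effect and mitoxantrone controls for full effect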
* marks the source's active call; other numbers are inactive results. Rows were chosen to be rich in hits. Some 1.8% of all compounds tested hit in one or more screens of this group.

`COc1ccc(Cl)cc1NC(=O)COC(=O)c1ccc(C)o1` gave LGR2 inh 1, EWS-Fli inh -1, CFTR F508del cor -1 and PAX8 inh HTS -7.
`CC1(C(=O)NS(=O)(=O)C2CC2)CCCN(C(=O)c2ccccc2C(F)(F)F)C1` (configuration not stated) gave LGR2 inh -1, EWS-Fli inh -3, CFTR F508del cor -1 and PAX8 inh HTS -9.
O=C(C[C@@H]1CC[C@@H]2[C@H](COC[C@H](O)CN2S(=O)(=O)c2cccc(Cl)c2)O1)Nc1ccc(-c2ccccc2)cc1 was read as LGR2 inh -3, EWS-Fli inh -2, CFTR F508del cor 5 and PAX8 inh HTS 94*.
For CC(=O)Nc1ccc(NC(=O)c2c([N+](=O)[O-])cnn2C)cc1 the results were LGR2 inh 11, EWS-Fli inh -6, CFTR F508del cor 0 and PAX8 inh HTS -8.
For CO[C@H]1CN(C)C(=O)c2ccc(NC(=O)Nc3ccc(Cl)c(Cl)c3)cc2OC[C@H](C)NC[C@@H]1C the results were LGR2 inh 22, EWS-Fli inh 69* and PAX8 inh HTS 30.
Screening C[C@@H]1CCCCO[C@H](CN(C)Cc2ccc(C(F)(F)F)cc2)[C@H](C)CN([C@@H](C)CO)C(=O)c2cc(NC(=O)Nc3ccccc3)ccc2O1 returned LGR2 inh 12, EWS-Fli inh 23, CFTR F508del cor -4 and PAX8 inh HTS 75*.
`O=C(O)c1ccc(S(=O)(=O)/N=C2\C=C(Nc3ccccc3F)C(=O)c3ccccc32)cc1` gave LGR2 inh 101*, EWS-Fli inh inconclusive, CFTR F508del cor 3 and PAX8 inh HTS 14.
Screening CCOc1ccc(Cl)cc1C1=CC(=O)C[C@H](c2ccc(OC)cc2)C1 returned LGR2 inh 13, EWS-Fli inh 60*, CFTR F508del cor 9.1* and PAX8 inh HTS 22.
COc1cccc(/C=C/C(=C2/C(=O)N(c3ccccc3)N=C2C)c2ccc(C)cc2)c1OC was read as LGR2 inh 8, EWS-Fli inh 1 and PAX8 inh HTS -24.
`COc1ccc(S(=O)(=O)N(C)C[C@@H]2Oc3ccc(NC(=O)Nc4ccc(C(F)(F)F)cc4)cc3CC(=O)N([C@@H](C)CO)C[C@@H]2C)cc1` gave LGR2 inh -10, EWS-Fli inh 46, CFTR F508del cor -1 and PAX8 inh HTS 66*.
O=C(COC(=O)/C=C/c1ccc2c(c1)OCO2)Nc1ccccc1 was read as LGR2 inh -64, EWS-Fli inh -20, CFTR F508del cor 2 and PAX8 inh HTS -11.
Cc1cccc(N2CCN(C(=S)c3ccc4c(c3)OCO4)CC2)c1 was read as LGR2 inh -5, EWS-Fli inh 42, CFTR F508del cor 6 and PAX8 inh HTS -10.
Screening CCN(C[C@H]1[C@H](c2ccccc2)[C@@H](CO)N1C(=O)C1CC1)C(=O)NC1CCCC1 returned LGR2 inh -37, EWS-Fli inh 2, CFTR F508del cor 0 and PAX8 inh HTS 3.
Screening C=C1C(=O)O[C@H]2[C@H]1[C@H](OC(=O)/C(C)=C\C)C[C@]1(CO1)[C@@H]1[C@H](OC(C)=O)C=C(C)[C@]21O returned LGR2 inh 6, EWS-Fli inh -3, CFTR F508del cor -2 and PAX8 inh HTS 16.
Cc1ccc(CNC(=O)CCC2CCCN(Cc3c(C)nn(C(C)C)c3C)C2)o1 (configuration not stated) was read as LGR2 inh -11, EWS-Fli inh 12, CFTR F508del cor 0 and PAX8 inh HTS 15.
Screening COc1cccc(S(=O)(=O)Nc2ccc3c(c2)[C@@H]2C[C@@H](CC(=O)NCc4ccccc4F)O[C@@H](CO)[C@@H]2O3)c1 returned EWS-Fli inh -13, CFTR F508del cor -4 and PAX8 inh HTS 68*.
CCc1nc2ccccc2c(C(=O)OCC(=O)NCc2ccc3c(c2)OCO3)c1C was read as LGR2 inh -16, EWS-Fli inh 4 and PAX8 inh HTS 16.
`COc1ccc(/C=C/C(=O)NC(=S)Nc2ccccc2C(=O)NC2CCCCC2)cc1` gave LGR2 inh 12, EWS-Fli inh 15 and CFTR F508del cor -3.
For O=C(C[C@H]1CC[C@H]2[C@@H](COC[C@H](O)CN2Cc2ccc(Oc3ccccc3)cc2)O1)N1CCN(c2ccccc2)CC1 the results were LGR2 inh 0, EWS-Fli inh 19, CFTR F508del cor 3 and PAX8 inh HTS 45.
Screening Cc1cccc(C)c1NC(=O)C(c1ccccc1F)n1c(=O)c(-c2ccccc2)nc2ccccc21 (configuration not stated) returned LGR2 inh 2, EWS-Fli inh -3, CFTR F508del cor 4 and PAX8 inh HTS 29.
O=C(Nc1ccc2nc3n(c(=O)c2c1)CCCCC3)c1ccccc1[N+](=O)[O-] was read as LGR2 inh -23, CFTR F508del cor 2 and PAX8 inh HTS -9.
Screening O=C(COc1ccccc1C(=O)NCc1ccccn1)Nc1ccc(Br)cc1 returned LGR2 inh -6, EWS-Fli inh 65*, CFTR F508del cor -5 and PAX8 inh HTS -6.
O=S(=O)(CCSc1nc2ccccc2s1)c1nc2ccccc2s1 was read as PAX8 inh HTS 104*.
O=C(NCc1ccccc1)C1(C(F)(F)F)CC(CCCO)CCCO1 (configuration not stated) was read as LGR2 inh -8, EWS-Fli inh -4, CFTR F508del cor -2 and PAX8 inh HTS -11.
Screening COc1ccc(NC(=O)Nc2ccc3c(c2)CC(=O)N([C@@H](C)CO)C[C@H](C)[C@H](CN(C)Cc2ccc(-c4ccccc4)cc2)O3)cc1 returned LGR2 inh -5, EWS-Fli inh 9, CFTR F508del cor 0 and PAX8 inh HTS 22.
`OC[C@@H]1[C@H](c2ccc(C#CC3CCCC3)cc2)[C@H]2CN(CCC(F)(F)F)CCCCN12` gave LGR2 inh 0, EWS-Fli inh 60*, CFTR F508del cor 6 and PAX8 inh HTS 29.
For O=c1[nH]nnc2c1ncn2C1OC(CO)C(O)C1O (configuration not stated) the results were LGR2 inh 4, EWS-Fli inh 6, CFTR F508del cor -1 and PAX8 inh HTS 97*.
COc1cccc(-c2nc3ccccc3s2)c1O was read as LGR2 inh 53*, EWS-Fli inh -124, CFTR F508del cor 1 and PAX8 inh HTS -36.
Screening O=C1C=CC(=O)c2c(O)c(N3CCN(CCOCCO)CC3)c(Br)c(O)c21 returned LGR2 inh 6, EWS-Fli inh inconclusive, CFTR F508del cor -4 and PAX8 inh HTS 97*.
`COc1cccc(-c2cc(NC=O)c3ncc(-c4ccc(OC)c(OC)c4)n3c2)c1` gave LGR2 inh -36, EWS-Fli inh 26, CFTR F508del cor 1 and PAX8 inh HTS 17.
For C[C@H]1CN([C@@H](C)CO)C(=O)c2cc(NC(=O)CCC(F)(F)F)ccc2O[C@H]1CN(C)C(=O)Nc1ccccc1 the results were LGR2 inh 19, EWS-Fli inh -4, CFTR F508del cor 1 and PAX8 inh HTS -17.
For C/C(=N\NC(=O)C(c1ccccc1)c1ccccc1)c1ccccn1 the results were LGR2 inh 25 and PAX8 inh HTS 77*.
For Cc1cccc(S(=O)(=O)N2CC[C@@H]3[C@H]2c2cc(C4=CCCCC4)ccc2N[C@@H]3CO)c1 the results were LGR2 inh -20, EWS-Fli inh 8, CFTR F508del cor 1 and PAX8 inh HTS 91*.
`COc1ccc(S(=O)(=O)N2CCOc3ccccc32)cc1` gave LGR2 inh 4, EWS-Fli inh 56*, CFTR F508del cor 5 and PAX8 inh HTS -2.
`Cc1ccc(S(=O)(=O)Nc2cc(-c3ccc(Cl)cc3)nn2C)cc1` gave LGR2 inh -3, EWS-Fli inh 18, CFTR F508del cor 1 and PAX8 inh HTS 13.
